In PubChem BioAssay (NCATS):
Records with an inconclusive call do not appear. A call without a number means that no potency is given here. Activity calls are given as the source filed them. The call rests on the fitted dose curve; in most records, active means well fitted inhibition curve with a large enough effect; inconclusive means small, poorly fitted or top-dose-only effect; inactive means flat fitted curve, though single readings scatter.

Test: qHTS of Trypanosoma Brucei Inhibitors: LOPAC Validation (AID 624147)
Settings: purified enzyme assay, luminescence, 45 min; series mostly up to 57.5 µM
Source text: Members of the Trypanosomatidae family of parasitic protozoans cause a spectrum of diseases throughout the tropical and subtropical world. Sleeping sickness, caused by two subspecies of Trypanosoma brucei, is endemic to areas of sub-Saharan Africa, while Chagas' disease, a manifestation of Trypanosoma cruzi infection, is prevalent throughout Central and South America. In addition, many species of Leishmania are responsible for a range of cutaneous and visceral diseases, causing ulcers, destructive lesions and kalaazar, a lethal infection of the viscera. These diseases cause severe public health and economic burdens on populations that are often already caught in a tragic cycle of poverty, poor nutrition and disease. Collectively, parasites of the trypanosomatid family infect 30 million people worldwide (~500 million live in endemic areas), and account for ~130K deaths annually. Existing treatments have developed little in the past 50 years, and suffer from toxicity, poor efficacy and resistance; the goal of this project is to develop lead drugs that will be suitable for entry into pre-clinical trials.
Glycolysis in axenically cultured T. cruzi, representing the intracellular pathogenic stage, is also essential for these parasites. {Engel, 1987} This project aims to discover and optimize selective inhibitors of the glycolytic enzyme pyruvate kinase (PYK) from Trypanosoma brucei, the parasite that causes sleeping sickness. […] Trypanosomatid PYKs show significant differences from their human counterparts including only 47-50% sequence identity and different allosteric and activation properties.{Callens, 1992} To this end, a qHTS was done against the MLSMR to discover inhibitors.
NIH Molecular Libraries Probe Production Network [MLPCN]
NIH Chemical Genomics Center [NCGC]
PI Name: Malcolm Walkinshaw, University of Edinburgh
2 uL of TbPYK/substrate buffer (columns 1-3, 5-48) are dispensed into Greiner white solid bottom 1536-well assay plates; column 4 receives only TEA buffer as 0x TbPYK controls. Compounds are then transferred via Kalypsys pin tool equipped with 1536-pin array (10 nL slotted pins, V&P Scientific, San Diego, CA). Following addition of compound, 2 uL of ADP (130 uM final concentration, all columns) is added to initiate the reaction. The plates are then incubated at room temperature for 45 minutes. Kinase-Glo Plus reagent is added (3 uL) and plates incubated for 10 minutes, before being transferred to a ViewLux high-throughput CCD imager (PerkinElmer) wherein single end-point measurements of luminescence are acquired using a clear filter. All reagents are diluted in an assay buffer consisting of 50 mM TEA (pH 7.2), 100 mM KCl, 10 mM MgCl2, 0.05% BSA and 0.01% Tween-20.
All screening operations will be performed on a fully integrated robotic system (Kalypsys, San Diego, CA) containing one RX-130 and two RX-90 anthropomorphic robotic arms (Staeubli, Duncan, SC). Library plates will be screened starting from the lowest and proceeding to the highest concentration. Vehicle-only plates, with DMSO being pin-transferred to columns 5-48, will be inserted uniformly at the beginning and the end of each library in order to monitor and record any shifts in the background, which can be affected by reagent dispensers or loss in enzyme activity over time. Screening data will be corrected, normalized, and concentration-effect relationships will be derived by using publicly-available curve fitting algorithms developed in-house (http://ncgc.nih.gov/pub/openhts).
Potency means the concentration at half of the fitted maximal effect.

| SMILES | Potency |
| --- | --- |
| CC(C)NC[C@H](O)COc1cccc2[nH]ccc12 | inactive |
| CC(C)(C=O)Cc1cc(C(C)(C)C)c(O)c(C(C)(C)C)c1 | inactive |
| O=C1/C(=C/c2ccsc2)CC/C1=C\c1cccs1 | inactive |
| NS(=O)(=O)C#Cc1ccccc1 | inactive |
| COc1ccccc1N1CCN(CCN(C(=O)c2ccc(I)cc2)c2ccccn2)CC1 | inactive |
| CC12C(=O)OC(=O)C1(C)C1CCC2O1 (stereo not given) | inactive |
| C[C@@H](NC(=O)/C(C#N)=C/c1ccc(O)c(O)c1)c1ccccc1 | inactive |
| CN1CCc2ccccc2Cc2[nH]c3ccccc3c2CC1 | inactive |
| CC(C)NC[C@@H](O)c1ccc(O)c(O)c1 | inactive |
| NCCNC(=O)c1ncsc1-c1cccc(F)c1 | inactive |
| CCN1/C(=C/C(C)=O)Sc2ccc(OC)cc21 | inactive |
| O=c1[nH]c2cc(Cl)c(Cl)cc2[nH]c1=O | inactive |
| Nc1nc(Cl)nc2c1ncn2[C@@H]1O[C@H](CO)[C@@H](O)[C@H]1O | inactive |
| CCc1c(C(=O)NCCc2ccc(N3CCCCC3)cc2)[nH]c2ccc(Cl)cc12 | inactive |
| CN(C)CCCO[C@@H]1[C@H]2OC(C)(C)O[C@H]2O[C@@H]1[C@H](O)CO | inactive |
| CN1[C@@H](CC(=O)c2ccccc2)CCC[C@H]1C[C@H](O)c1ccccc1 | inactive |
| CN(C)C(N)=NCCC[C@H](N)C(=O)O | inactive |
| CNC(=O)[C@H]1O[C@@H](n2cnc3c(NCc4ccc(N)cc4)ncnc32)[C@H](O)[C@@H]1O | inactive |
| NCC1OC(O[C@H]2[C@H](O)[C@@H](OC3C(O)C(N)CC(N)C3OC3OC(CO)C(O)C(O)C3N)O[C@@H]2CO)C(N)C(O)C1O (stereo not given in full) | inactive |
| CN(C)CCC(c1ccc(Cl)cc1)c1ccccn1 (stereo not given) | inactive |

| SMILES | Potency |
| --- | --- |
| C[N+](C)(C)CCOP(=O)(O)OP(=O)([O-])OC[C@H]1O[C@@H](n2ccc(N)nc2=O)[C@H](O)[C@@H]1O | inactive |
| Cn1c(=O)c2[nH]c(-c3ccccc3)nc2n(C)c1=O | inactive |
| COc1cccc(C(=O)NCCN2CCN(c3ccc(Cl)cc3)CC2)c1 | inactive |
| CCCCCCCC/C=C\CCCCCCCC(=O)NCCO | inactive |
| CO/N=C(\C(=O)N[C@@H]1C(=O)N2C(C(=O)O)=C(COC(C)=O)CS[C@H]12)c1csc(N)n1 | inactive |
| O=C1NC(=O)/C(=C/c2ccc3nccnc3c2)S1 | inactive |
| C#CCN1C(C)=C(C(=O)OC)C(c2cccc([N+](=O)[O-])c2)C(C(=O)OCC)=C1C (stereo not given) | inactive |
| CC(N)C(=O)OC(C)(C)Cc1ccc(Cl)cc1 (stereo not given) | inactive |
| Nc1nc(Cl)nc2c1ncn2[C@@H]1O[C@H](COP(=O)(O)OP(=O)(O)OP(=O)(O)O)[C@@H](O)[C@H]1O | inactive |
| N=C(N)SCCc1ccc(CCSC(=N)N)cc1 | inactive |
| c1ccc(-c2ccccn2)nc1 | inactive |
| COc1ccccc1N1CCN(CCCCNS(=O)(=O)c2cccc3c(N(C)C)cccc23)CC1 | inactive |
| Cc1cc(NC(=O)Nc2ccc3c(ccn3C)c2)sn1 | inactive |
| CN1C2CCC1CC(OC(=O)C(O)c1ccccc1)C2 (stereo not given) | inactive |
| CC(C)CC(NP(=O)(O)O[C@@H]1O[C@@H](C)[C@H](O)[C@@H](O)[C@H]1O)C(=O)NC(Cc1c[nH]c2ccccc12)C(=O)O (stereo not given in full) | inactive |
| Oc1cc(O)cc(/C=C/c2ccc(O)c(O)c2)c1 | 13.5 µM (active) |
| Fc1cccc(/C=N/N=C/c2cccc(F)c2)c1 | inactive |
| NC(CCCP(=O)(O)O)C(=O)O (stereo not given) | inactive |
| N#C/C(=C\c1ccc(O)c(O)c1)C(=O)NCCCc1ccccc1 | inactive |
| Nc1nc(Nc2ccccc2)nc2c1ncn2[C@@H]1O[C@H](CO)[C@@H](O)[C@H]1O | inactive |
